# Laboratory results: PubChem BioAssay (NCI)
# Several values for one entry are separate records, joined by “and”; a condition that tells them apart may be missing. Equal entries are not always repeated. This is part of a sample that, as a whole, favours compounds with a hit. Of some 83,000 tested, about 20% had one in any assay.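 Single-concentration screen, 48 h exposure, 96-well plates. Endpoint: percent growth. Below 10 = active.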 Activity calls are given as the source filed them.
# What was measured:
# Experiment in all cases: NCI-60 one-dose screen, 48 h (100 = growth as untreated, 0 = no growth, -100 = all killed)
# NCI-H23 lung = test system: NCI-H23 lung
# NCI-H226 lung = test system: NCI-H226 lung
# NCI-H322M lung = test system: NCI-H322M lung
# HOP-62 NSCLC = test system: HOP-62 NSCLC
# NCI-H460 lung = test system: NCI-H460 lung
# HOP-92 NSCLC = test system: HOP-92 NSCLC
# NCI-H522 lung = test system: NCI-H522 lung
# A549/ATCC NSCLC = test system: A549/ATCC NSCLC
# 786-0 renal = test system: 786-0 renal
# DU-145 prostate = test system: DU-145 prostate
# K-562 leukemia = test system: K-562 leukemia
# MALME-3M melanoma = test system: MALME-3M melanoma
# MDA-MB-231 breast = test system: MDA-MB-231 breast
# RXF 393 renal = test system: RXF 393 renal
# SF-268 CNS = test system: SF-268 CNS
# SF-295 CNS = test system: SF-295 CNS
# SF-539 CNS = test system: SF-539 CNS
# UACC-257 melanoma = test system: UACC-257 melanoma
# M14 melanoma = test system: M14 melanoma
# HCT-15 colon = test system: HCT-15 colon
smiles,measurement,setting,value
S=C(SSC(=S)N1CCCCC1)N1CCCCC1,growth,NCI-H23 lung; 10 µM,101% (inactive)
same,growth,NCI-H23 lung; 100 µM,-5.33% (active)
same,growth,NCI-H226 lung; 10 µM,104% (inactive)
same,growth,NCI-H226 lung; 100 µM,10.4% (inactive)
same,growth,NCI-H322M lung; 10 µM,102% (inactive)
same,growth,NCI-H322M lung; 100 µM,32% (inactive)
same,growth,HOP-62 NSCLC; 10 µM,110% (inactive)
same,growth,HOP-62 NSCLC; 100 µM,37.6% (inactive)
same,growth,NCI-H460 lung; 10 µM,91.9% (inactive)
same,growth,NCI-H460 lung; 100 µM,-2.57% (active)
same,growth,HOP-92 NSCLC; 10 µM,101% (inactive)
same,growth,HOP-92 NSCLC; 100 µM,9.88% (active)
same,growth,NCI-H522 lung; 10 µM,87% (inactive)
same,growth,NCI-H522 lung; 100 µM,-44.2% (active)
same,growth,A549/ATCC NSCLC; 10 µM,93.3% (inactive)
same,growth,A549/ATCC NSCLC; 100 µM,26.1% (inactive)
same,growth,786-0 renal; 10 µM,98.7% (inactive)
same,growth,786-0 renal; 100 µM,-3.71% (active)
same,growth,DU-145 prostate; 10 µM,107% (inactive)
same,growth,DU-145 prostate; 100 µM,9.68% (active)
same,growth,K-562 leukemia; 10 µM,102% (inactive)
same,growth,K-562 leukemia; 100 µM,-13.7% (active)
same,growth,MALME-3M melanoma; 10 µM,124% (inactive)
same,growth,MALME-3M melanoma; 100 µM,-76.9% (active)
same,growth,MDA-MB-231 breast; 10 µM,104% (inactive)
same,growth,MDA-MB-231 breast; 100 µM,-35.8% (active)
same,growth,RXF 393 renal; 10 µM,114% (inactive)
same,growth,RXF 393 renal; 100 µM,-15.7% (active)
same,growth,SF-268 CNS; 10 µM,101% (inactive)
same,growth,SF-268 CNS; 100 µM,0.593% (active)
same,growth,SF-295 CNS; 10 µM,97.3% (inactive)
same,growth,SF-295 CNS; 100 µM,1.68% (active)
same,growth,SF-539 CNS; 10 µM,104% (inactive)
same,growth,SF-539 CNS; 100 µM,-61.6% (active)
same,growth,UACC-257 melanoma; 10 µM,87.7% (inactive)
same,growth,UACC-257 melanoma; 100 µM,40.5% (inactive)
same,growth,M14 melanoma; 10 µM,92.6% (inactive)
same,growth,M14 melanoma; 100 µM,-49.6% (active)
same,growth,HCT-15 colon; 10 µM,90.1% (inactive)
same,growth,HCT-15 colon; 100 µM,5.6% (active)
CC(=O)O[C@H]1C[C@@H]2OC3C=C(C)CCC3(C)[C@@]1(C)[C@@]21CO1 (stereo not given in full),growth,NCI-H23 lung; 10 µM unless noted,-32.5% (active) and -10.8% (active)
same,growth,NCI-H226 lung; 10 µM unless noted,-24.8% (active)
same,growth,NCI-H322M lung; 10 µM unless noted,-19.5% (active)
same,growth,HOP-62 NSCLC; 10 µM unless noted,17% (inactive) and -10.8% (active)
same,growth,NCI-H460 lung; 10 µM unless noted,0.408% (active) and -3.28% (active)
same,growth,HOP-92 NSCLC; 10 µM,-21.3% (active) and -15.3% (active)
same,growth,NCI-H522 lung; 10 µM unless noted,-46.4% (active) and -45.1% (active)
same,growth,A549/ATCC NSCLC; 10 µM unless noted,-9.42% (active) and -20.5% (active)
same,growth,786-0 renal; 10 µM unless noted,-15.6% (active) and -10.8% (active)
same,growth,DU-145 prostate; 10 µM unless noted,-10.8% (active) and -37.3% (active)
same,growth,K-562 leukemia; 10 µM unless noted,3.64% (active) and -17.5% (active)
same,growth,MALME-3M melanoma; 10 µM unless noted,-35.1% (active) and -36% (active)
same,growth,MDA-MB-231 breast; 10 µM unless noted,-12.8% (active) and -34.4% (active)
same,growth,RXF 393 renal; 10 µM unless noted,-21.4% (active) and -34.9% (active)
same,growth,SF-268 CNS; 10 µM unless noted,1.16% (active) and -20.3% (active)
same,growth,SF-295 CNS; 10 µM unless noted,-26.1% (active) and 0.436% (active)
same,growth,SF-539 CNS; 10 µM unless noted,-24.5% (active) and -26.6% (active)
same,growth,UACC-257 melanoma; 10 µM unless noted,-26% (active) and -33.7% (active)
same,growth,M14 melanoma; 10 µM unless noted,-81.2% (active) and -64.8% (active)
same,growth,HCT-15 colon; 10 µM unless noted,-0.358% (active) and -0.281% (active)
Cc1cc(N=Nc2ccccc2C)ccc1N,growth,NCI-H23 lung; 10 µM unless noted,79.6% (inactive)
same,growth,NCI-H226 lung; 10 µM unless noted,71.1% (inactive)
same,growth,NCI-H322M lung; 10 µM unless noted,89.2% (inactive)
same,growth,HOP-62 NSCLC; 10 µM unless noted,69.3% (inactive)
same,growth,NCI-H460 lung; 10 µM unless noted,80.7% (inactive)
same,growth,HOP-92 NSCLC; 10 µM,48.8% (inactive)
same,growth,NCI-H522 lung; 10 µM unless noted,57.6% (inactive)
same,growth,A549/ATCC NSCLC; 10 µM unless noted,47.6% (inactive)
same,growth,786-0 renal; 10 µM unless noted,-13.5% (active)
same,growth,DU-145 prostate; 10 µM unless noted,68.1% (inactive)
same,growth,K-562 leukemia; 10 µM unless noted,65.7% (inactive)
same,growth,MALME-3M melanoma; 10 µM unless noted,68.6% (inactive)
same,growth,MDA-MB-231 breast; 10 µM unless noted,75.1% (inactive)
same,growth,RXF 393 renal; 10 µM unless noted,99.6% (inactive)
same,growth,SF-268 CNS; 10 µM unless noted,47.3% (inactive)
same,growth,SF-295 CNS; 10 µM unless noted,83.9% (inactive)
same,growth,SF-539 CNS; 10 µM unless noted,48.9% (inactive)
same,growth,UACC-257 melanoma; 10 µM unless noted,132% (inactive)
same,growth,HCT-15 colon; 10 µM unless noted,84.9% (inactive)
C[C@H]1CCC/C=C/[C@@H]2C[C@H](O)C[C@H]2[C@H](O)/C=C/C(=O)O1,growth,NCI-H23 lung; 10 µM unless noted,-1.79% (active)
same,growth,NCI-H226 lung; 10 µM unless noted,-36.3% (active)
same,growth,NCI-H322M lung; 10 µM unless noted,5.77% (active)
same,growth,HOP-62 NSCLC; 10 µM unless noted,4.67% (active)
same,growth,NCI-H460 lung; 10 µM unless noted,8.73% (active)
same,growth,NCI-H522 lung; 10 µM unless noted,-43.6% (active)
same,growth,A549/ATCC NSCLC; 10 µM unless noted,13.1% (inactive)
same,growth,786-0 renal; 10 µM unless noted,-37.3% (active)
same,growth,DU-145 prostate; 10 µM unless noted,-7.84% (active)
same,growth,K-562 leukemia; 10 µM unless noted,5.56% (active)
same,growth,MALME-3M melanoma; 10 µM unless noted,-73% (active)
same,growth,MDA-MB-231 breast; 10 µM unless noted,-68% (active)
same,growth,RXF 393 renal; 10 µM unless noted,11% (inactive)
same,growth,SF-268 CNS; 10 µM unless noted,10.3% (inactive)
same,growth,SF-295 CNS; 10 µM unless noted,20.9% (inactive)
same,growth,SF-539 CNS; 10 µM unless noted,27.1% (inactive)
same,growth,UACC-257 melanoma; 10 µM unless noted,13.1% (inactive)
same,growth,M14 melanoma; 10 µM unless noted,-9.75% (active)
same,growth,HCT-15 colon; 10 µM unless noted,-28.2% (active)
CCC(=O)OC1CCn2c1nc1c2C(=O)C(C)=C(N2CC2)C1=O (stereo not given),growth,NCI-H23 lung; 10 µM unless noted,-28.5% (active)
same,growth,NCI-H226 lung; 10 µM unless noted,-23% (active)
same,growth,NCI-H322M lung; 10 µM unless noted,-5.88% (active)
same,growth,HOP-62 NSCLC; 10 µM unless noted,-29.4% (active)
same,growth,NCI-H460 lung; 10 µM unless noted,-23.6% (active)
same,growth,HOP-92 NSCLC; 10 µM,80.9% (inactive)
same,growth,NCI-H522 lung; 10 µM unless noted,-43% (active)
same,growth,A549/ATCC NSCLC; 10 µM unless noted,2.51% (active)
same,growth,786-0 renal; 10 µM unless noted,-16.5% (active)
same,growth,K-562 leukemia; 10 µM unless noted,9.08% (active)
same,growth,MALME-3M melanoma; 10 µM unless noted,-60.4% (active)
same,growth,MDA-MB-231 breast; 10 µM unless noted,71.7% (inactive)
same,growth,RXF 393 renal; 10 µM unless noted,-79.8% (active)
same,growth,SF-268 CNS; 10 µM unless noted,7.54% (active)
same,growth,SF-295 CNS; 10 µM unless noted,2.01% (active)
same,growth,SF-539 CNS; 10 µM unless noted,-33.6% (active)
same,growth,UACC-257 melanoma; 10 µM unless noted,-55.7% (active)
same,growth,M14 melanoma; 10 µM unless noted,-58.1% (active)
same,growth,HCT-15 colon; 10 µM unless noted,2.82% (active)
CC1=C2C(=O)[C@H]3[C@@H](CC=C4C[C@@H](O)CC[C@@]43C)[C@@H]2CC[C@]12O[C@@H]1C[C@H](C)CN[C@H]1[C@H]2C,growth,NCI-H23 lung; 10 µM unless noted,106% (inactive)
same,growth,NCI-H226 lung; 10 µM unless noted,95.3% (inactive)
same,growth,NCI-H322M lung; 10 µM unless noted,86.4% (inactive)
same,growth,HOP-62 NSCLC; 10 µM unless noted,50.9% (inactive)
same,growth,NCI-H460 lung; 10 µM unless noted,100% (inactive)
same,growth,A549/ATCC NSCLC; 10 µM unless noted,89.7% (inactive)
same,growth,786-0 renal; 10 µM unless noted,127% (inactive)
same,growth,DU-145 prostate; 10 µM unless noted,151% (inactive)
same,growth,K-562 leukemia; 10 µM unless noted,154% (inactive)
same,growth,MALME-3M melanoma; 10 µM unless noted,84.6% (inactive)
same,growth,MDA-MB-231 breast; 10 µM unless noted,105% (inactive)
same,growth,RXF 393 renal; 10 µM unless noted,98.8% (inactive)
same,growth,SF-268 CNS; 10 µM unless noted,105% (inactive)
same,growth,SF-295 CNS; 10 µM unless noted,93.3% (inactive)
same,growth,SF-539 CNS; 10 µM unless noted,101% (inactive)
same,growth,UACC-257 melanoma; 10 µM unless noted,104% (inactive)
same,growth,M14 melanoma; 10 µM unless noted,92.9% (inactive)
same,growth,HCT-15 colon; 10 µM unless noted,94.2% (inactive)
